Compound: C#CCNC(=O)CCSSCCC(=O)NCCc1ccc(C=O)c(C=O)c1
Experiment: lysine labeling ratio R10:1 (500 µM / 50 µM probe), SILAC-ABPP in living cells; higher = lower intrinsic lysine reactivity toward the probe, active = 2 or less
Conditions: HeLa; probe concentrations 500 vs 50 µM
Summary of the method: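 Each lysine carries an R value: the filtered median of MS1 peptide ratios of high probe to low probe, with the median then taken over forward and reverse replicates. These came from living SILAC light and heavy HeLa cells in PBS at room temperature labelled with an alkyne-tagged, disulfide-linked lysine probe at 500 µM or 50 µM, in forward and reverse swaps. The lysates were mixed, clicked to biotin-azide, trypsin-digested, captured on neutravidin, released by DTT, alkylated and run by LC-MS/MS on a TIMS-TOF Pro. The highest value allowed is 20.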

UniProt P07942, sequence (P07942 whole entry): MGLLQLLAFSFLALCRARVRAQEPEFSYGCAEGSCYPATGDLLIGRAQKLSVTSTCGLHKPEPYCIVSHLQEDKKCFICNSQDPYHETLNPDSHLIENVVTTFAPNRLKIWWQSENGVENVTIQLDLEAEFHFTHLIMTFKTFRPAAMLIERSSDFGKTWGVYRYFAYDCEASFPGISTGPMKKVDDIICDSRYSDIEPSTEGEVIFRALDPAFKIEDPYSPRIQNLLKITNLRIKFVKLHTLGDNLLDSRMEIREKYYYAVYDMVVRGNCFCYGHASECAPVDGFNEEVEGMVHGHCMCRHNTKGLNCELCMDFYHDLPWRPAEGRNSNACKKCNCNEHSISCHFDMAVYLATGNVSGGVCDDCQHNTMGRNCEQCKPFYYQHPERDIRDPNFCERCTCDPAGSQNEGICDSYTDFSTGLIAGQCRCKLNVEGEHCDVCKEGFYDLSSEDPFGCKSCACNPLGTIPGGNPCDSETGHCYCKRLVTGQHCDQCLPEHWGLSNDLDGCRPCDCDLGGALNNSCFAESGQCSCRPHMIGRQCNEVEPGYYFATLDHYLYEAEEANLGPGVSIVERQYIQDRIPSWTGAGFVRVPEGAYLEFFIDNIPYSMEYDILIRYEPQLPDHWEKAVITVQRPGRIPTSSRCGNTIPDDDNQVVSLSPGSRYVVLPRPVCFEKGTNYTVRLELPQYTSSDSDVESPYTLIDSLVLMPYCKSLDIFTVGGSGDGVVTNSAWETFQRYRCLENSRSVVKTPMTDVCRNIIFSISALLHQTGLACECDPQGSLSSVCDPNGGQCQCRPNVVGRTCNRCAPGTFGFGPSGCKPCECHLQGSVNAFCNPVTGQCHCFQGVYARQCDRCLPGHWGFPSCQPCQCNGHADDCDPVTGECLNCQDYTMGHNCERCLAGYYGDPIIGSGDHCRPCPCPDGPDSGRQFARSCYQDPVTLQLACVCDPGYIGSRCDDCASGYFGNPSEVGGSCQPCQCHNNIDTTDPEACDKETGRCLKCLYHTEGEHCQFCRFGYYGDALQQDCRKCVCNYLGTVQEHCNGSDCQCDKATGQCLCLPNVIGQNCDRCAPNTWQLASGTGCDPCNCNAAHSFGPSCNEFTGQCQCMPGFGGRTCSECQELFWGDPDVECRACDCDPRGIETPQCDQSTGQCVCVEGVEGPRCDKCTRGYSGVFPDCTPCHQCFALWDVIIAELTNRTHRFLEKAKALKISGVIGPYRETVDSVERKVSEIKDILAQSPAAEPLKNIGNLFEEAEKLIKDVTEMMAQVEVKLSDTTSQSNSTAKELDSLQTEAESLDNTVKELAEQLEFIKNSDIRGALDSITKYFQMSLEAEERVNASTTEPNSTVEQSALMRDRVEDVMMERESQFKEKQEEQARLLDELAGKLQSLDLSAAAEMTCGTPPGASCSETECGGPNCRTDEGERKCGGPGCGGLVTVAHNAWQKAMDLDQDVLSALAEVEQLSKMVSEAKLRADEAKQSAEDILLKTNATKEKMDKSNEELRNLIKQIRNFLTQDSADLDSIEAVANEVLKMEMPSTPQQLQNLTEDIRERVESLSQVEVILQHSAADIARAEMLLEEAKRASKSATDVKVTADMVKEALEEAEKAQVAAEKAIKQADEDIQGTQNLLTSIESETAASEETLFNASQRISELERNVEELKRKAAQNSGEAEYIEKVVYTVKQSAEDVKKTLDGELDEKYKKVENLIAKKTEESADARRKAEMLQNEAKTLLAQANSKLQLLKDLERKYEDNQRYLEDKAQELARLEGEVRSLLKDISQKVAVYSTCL
UniProt P11717, sequence (P11717 whole entry): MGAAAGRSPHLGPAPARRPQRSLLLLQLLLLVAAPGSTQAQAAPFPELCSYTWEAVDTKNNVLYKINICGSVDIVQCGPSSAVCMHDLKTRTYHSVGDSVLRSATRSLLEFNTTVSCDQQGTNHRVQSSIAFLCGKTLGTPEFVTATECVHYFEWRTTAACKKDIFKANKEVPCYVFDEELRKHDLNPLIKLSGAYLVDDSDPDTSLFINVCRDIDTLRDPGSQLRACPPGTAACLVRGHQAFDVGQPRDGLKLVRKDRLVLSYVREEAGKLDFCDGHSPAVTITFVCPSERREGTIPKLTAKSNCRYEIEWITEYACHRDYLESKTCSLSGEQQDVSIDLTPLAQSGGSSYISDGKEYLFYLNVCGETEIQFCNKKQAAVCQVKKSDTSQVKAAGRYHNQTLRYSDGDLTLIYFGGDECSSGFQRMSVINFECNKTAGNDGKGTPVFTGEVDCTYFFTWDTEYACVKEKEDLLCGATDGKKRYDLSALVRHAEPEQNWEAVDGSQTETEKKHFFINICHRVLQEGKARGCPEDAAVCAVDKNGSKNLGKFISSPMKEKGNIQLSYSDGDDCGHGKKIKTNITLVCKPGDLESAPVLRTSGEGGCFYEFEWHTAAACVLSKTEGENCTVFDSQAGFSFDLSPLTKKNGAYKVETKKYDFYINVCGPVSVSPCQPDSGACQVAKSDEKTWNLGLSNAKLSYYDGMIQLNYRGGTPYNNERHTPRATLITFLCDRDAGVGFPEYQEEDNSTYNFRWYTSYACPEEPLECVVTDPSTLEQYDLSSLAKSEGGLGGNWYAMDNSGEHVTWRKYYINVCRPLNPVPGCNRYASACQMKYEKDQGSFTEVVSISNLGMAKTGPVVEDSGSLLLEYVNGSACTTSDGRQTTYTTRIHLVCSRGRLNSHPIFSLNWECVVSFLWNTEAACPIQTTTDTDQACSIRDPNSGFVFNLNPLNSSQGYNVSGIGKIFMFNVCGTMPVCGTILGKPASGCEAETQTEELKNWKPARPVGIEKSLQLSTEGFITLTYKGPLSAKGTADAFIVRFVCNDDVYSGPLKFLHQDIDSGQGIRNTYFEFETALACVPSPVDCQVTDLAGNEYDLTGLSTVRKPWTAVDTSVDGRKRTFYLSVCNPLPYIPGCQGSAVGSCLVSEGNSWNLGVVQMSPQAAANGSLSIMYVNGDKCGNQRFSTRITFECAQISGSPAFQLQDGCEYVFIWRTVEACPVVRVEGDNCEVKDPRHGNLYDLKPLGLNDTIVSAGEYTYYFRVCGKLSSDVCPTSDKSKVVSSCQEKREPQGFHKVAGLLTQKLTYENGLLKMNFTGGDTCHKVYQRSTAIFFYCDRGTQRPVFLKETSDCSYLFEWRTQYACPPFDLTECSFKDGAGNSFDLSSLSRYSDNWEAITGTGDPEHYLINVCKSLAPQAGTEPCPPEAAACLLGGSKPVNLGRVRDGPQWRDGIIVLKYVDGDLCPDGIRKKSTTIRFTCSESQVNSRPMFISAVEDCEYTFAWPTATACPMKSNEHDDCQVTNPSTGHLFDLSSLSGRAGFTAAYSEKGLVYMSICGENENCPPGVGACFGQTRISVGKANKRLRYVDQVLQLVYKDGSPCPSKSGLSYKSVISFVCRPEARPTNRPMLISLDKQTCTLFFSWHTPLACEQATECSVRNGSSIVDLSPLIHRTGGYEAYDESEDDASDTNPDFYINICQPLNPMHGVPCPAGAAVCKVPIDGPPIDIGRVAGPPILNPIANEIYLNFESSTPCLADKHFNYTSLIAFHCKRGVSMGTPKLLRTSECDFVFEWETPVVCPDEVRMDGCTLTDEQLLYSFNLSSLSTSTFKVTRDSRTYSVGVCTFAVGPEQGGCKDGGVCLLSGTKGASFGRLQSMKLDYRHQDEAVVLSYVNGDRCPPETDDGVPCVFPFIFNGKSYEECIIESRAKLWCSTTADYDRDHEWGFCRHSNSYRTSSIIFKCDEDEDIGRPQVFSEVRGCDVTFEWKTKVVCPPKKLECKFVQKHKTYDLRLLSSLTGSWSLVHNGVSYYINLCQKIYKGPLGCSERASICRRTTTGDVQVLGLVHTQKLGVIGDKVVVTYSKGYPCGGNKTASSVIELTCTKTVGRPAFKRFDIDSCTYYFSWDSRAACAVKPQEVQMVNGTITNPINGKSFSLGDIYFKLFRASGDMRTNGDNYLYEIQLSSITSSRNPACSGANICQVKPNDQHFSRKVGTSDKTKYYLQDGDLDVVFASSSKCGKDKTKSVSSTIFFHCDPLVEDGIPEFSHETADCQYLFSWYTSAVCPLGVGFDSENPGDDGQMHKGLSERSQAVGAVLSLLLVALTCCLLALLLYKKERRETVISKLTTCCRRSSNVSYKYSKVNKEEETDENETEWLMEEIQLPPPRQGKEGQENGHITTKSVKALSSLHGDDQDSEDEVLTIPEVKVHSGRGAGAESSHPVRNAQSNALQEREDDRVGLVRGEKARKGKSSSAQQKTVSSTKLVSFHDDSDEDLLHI
UniProt Q6NZI2, sequence (Q6NZI2 whole entry): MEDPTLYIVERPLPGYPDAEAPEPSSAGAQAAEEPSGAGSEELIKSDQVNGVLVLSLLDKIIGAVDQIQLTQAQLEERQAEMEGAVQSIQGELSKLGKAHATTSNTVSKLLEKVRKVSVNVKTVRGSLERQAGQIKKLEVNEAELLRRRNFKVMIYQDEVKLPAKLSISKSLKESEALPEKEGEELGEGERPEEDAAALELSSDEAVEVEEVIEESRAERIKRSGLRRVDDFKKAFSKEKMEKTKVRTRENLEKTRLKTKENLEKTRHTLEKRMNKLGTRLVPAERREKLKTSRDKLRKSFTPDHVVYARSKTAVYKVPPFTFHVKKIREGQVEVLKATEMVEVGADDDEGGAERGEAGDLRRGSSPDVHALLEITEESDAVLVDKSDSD
UniProt P02533, sequence (P02533 whole entry): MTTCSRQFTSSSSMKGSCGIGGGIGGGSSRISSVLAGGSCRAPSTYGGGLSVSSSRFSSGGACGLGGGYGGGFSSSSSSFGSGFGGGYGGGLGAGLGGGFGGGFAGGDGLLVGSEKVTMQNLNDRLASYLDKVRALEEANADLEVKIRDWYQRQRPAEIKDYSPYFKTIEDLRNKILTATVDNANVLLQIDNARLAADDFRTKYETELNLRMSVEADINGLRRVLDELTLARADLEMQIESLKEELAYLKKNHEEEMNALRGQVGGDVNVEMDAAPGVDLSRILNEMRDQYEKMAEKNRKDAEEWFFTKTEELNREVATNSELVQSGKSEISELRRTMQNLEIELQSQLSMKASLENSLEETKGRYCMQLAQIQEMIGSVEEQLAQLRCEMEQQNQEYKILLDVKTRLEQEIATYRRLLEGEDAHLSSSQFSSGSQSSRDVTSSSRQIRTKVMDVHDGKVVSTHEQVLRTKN

| Target | lysine labeling ratio R10:1 |
| --- | --- |
| ULBP2 (lysine site: K116) (UniProt Q9BZM5) | 5.14 (inactive) |
| UniProt P05787 (lysine site: K198) | 7.97 (inactive) |
| HSPG2 (lysine site: K3155) (UniProt P98160) | 1.37 (active) |
| RPL35A (lysine site: K45) (UniProt P18077) | 1.38 (active) |
| UniProt O95490 (lysine site: K494) | 1.07 (active) |
| SPTBN1 (lysine site: K1021) (UniProt Q01082) | 6.62 (inactive) |
| CCT6A (lysine site: K530) (UniProt P40227) | 4.16 (inactive) |
| HSD17B12 (lysine site: K261) (UniProt Q53GQ0) | 1.88 (active) |
| ITGA3 (lysine site: K407) (UniProt P26006) | 2.96 (inactive) |
| ATP1B1 (lysine site: K111) (UniProt P05026) | 2.14 (inactive) |
| CDV3 (lysine site: K15) (UniProt Q9UKY7) | 2.4 (inactive) |
| F2 (lysine site: K599) (UniProt P00734) | 6.29 (inactive) |
| GDI2 (lysine site: K435) (UniProt P50395) | 4.66 (inactive) |
| IGF2R (lysine site: K303) (UniProt P11717) | 2.37 (inactive) |
| ANXA2 (lysine site: K49) (UniProt P07355) | 3.95 (inactive) |
| FRAS1 (lysine site: K2523) (UniProt Q86XX4) | 2.03 (inactive) |
| UniProt O95084 (lysine site: K331) | 4.02 (inactive) |
| UniProt Q12884 (lysine site: K258) | 3.81 (inactive) |
| UniProt P22413 (lysine site: K503) | 1.89 (active) |
| SPTAN1 (lysine site: K229) (UniProt Q13813) | 3.87 (inactive) |

| Target | lysine labeling ratio R10:1 |
| --- | --- |
| RPL3 (lysine site: K272) (UniProt P39023) | 2.04 (inactive) |
| FLNB (lysine site: K409) (UniProt O75369) | 2.05 (inactive) |
| LNPEP (lysine site: K624) (UniProt Q9UIQ6) | 0.72 (active) |
| CD44 (lysine site: K38) (UniProt P16070) | 5.01 (inactive) |
| ITGB5 (lysine site: K72) (UniProt P18084) | 2.3 (inactive) |
| LAMB1 (lysine site: K1370) (UniProt P07942) | 1.61 (active) |
| LAMB1 (lysine site: K1495) (UniProt P07942) | 4.06 (inactive) |
| UniProt Q15149 (lysine site: K3968) | 2.71 (inactive) |
| UniProt Q16181 (lysine site: K373) | 2.37 (inactive) |
| PDIA4 (lysine site: K366) (UniProt P13667) | 1.22 (active) |
| UniProt Q15149 (lysine site: K2396) | 2.3 (inactive) |
| UniProt P62829 (lysine site: K13) | 5.2 (inactive) |
| RARS (lysine site: K60) (UniProt P54136) | 3.02 (inactive) |
| UniProt Q6NZI2 (lysine site: K265) | 4.28 (inactive) |
| UniProt P02533 (lysine site: K251) | 5.36 (inactive) |
| IGF2R (lysine site: K1579) (UniProt P11717) | 0.605 (active) |
| FOLR1 (lysine site: K44) (UniProt P15328) | 1.8 (active) |
| MYH9 (lysine site: K1867) (UniProt P35579) | 2.53 (inactive) |
| MCAM (lysine site: K153) (UniProt P43121) | 4.14 (inactive) |
| LRP8 (lysine site: K567) (UniProt Q14114) | 1.53 (active) |

— the supplement of paper PMC11001985
